Compound activity: PubChem, several laboratories
Hits are enriched below; roughly 3.2% of the tested compounds scored in any of these assays.
Mtb FBA inh: Mtb FBA enzyme inhibitors, primary screen, biochemical, fluorescence, strain H37Rv. Fructose-bisphosphate aldolase (Mycobacterium tuberculosis (strain ATCC 25618 / H37Rv)), …. purified M. tuberculosis FBA, fluorescence read-out. inhibition, % at 1 µM. 360,000 tested, 2.3% active. AID 588726, 2011; in the data active = inhibition above about 27%;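 also: 0% = vehicle and 100% = reference inhibitor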
PrPC surface inh: inhibitors of human cell surface prion protein PrPC, primary screen, cell-based, TR-FRET; Major prion protein (Homo sapiens), P04156; TR-FRET read-out; inhibition, % at 13.8 µM; 370,000 tested, 0.43% active; AID 720596, 2013; in the data active = inhibition above about 24%; also: 0% = median of the test wells and 100% = reference compound wells
Yp Topo-I inh: Yersinia pestis topoisomerase I inhibitors, primary screen, biochemical, cleavage product accumulation, plate reader, single point | Y. pestis Topo-I cleavage product accumulation | activity, % at 10 µM | DNA topoisomerase I (Yersinia pestis CO92) | 360,000 tested, 0.064% active; in the data active = activity above about 50%, passing the limit was not always enough
GDH-TPI counter: GDH-TPI coupling enzyme inhibitors, primary screen, artefact control for M. tuberculosis FBA inhibitor project, biochemical, absorbance, full deck; GDH-TPI coupled enzyme counterscreen, NADH absorbance; inhibition, % at 4.8 µM; 360,000 tested, 1.2% active; in the data active = inhibition above about 30%;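 also: 0% = DMSO wells and 100% = wells lacking the enzyme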
TcdB inh: TcdB glycohydrolase inhibitors, primary screen, biochemical, single point, plate reader. 350,000 tested, 0.24% active. inhibition, % at 9.99 µM. TcdB glycohydrolase enzymatic assay. Toxin B (Clostridioides difficile), P18177. AID 652162, 2013; in the data active = inhibition above about 10%
PrPC confirm: confirmation of inhibitors of cell surface human prion protein, confirmation, cell-based, TR-FRET; 1,500 tested, 65% active; cell surface PrPC level; shares compounds with PrPC surface inh; AID 743200, 2013; inhibition, % at 13.8 µM; in the data active = inhibition above about 25%
LD9 cytotox: cytotoxicity in LD9 cells, cytotoxicity control for cell surface PrPc inhibitor project, cell-based, luminescence, high throughput. AID 743201, 2013. luminescence viability. 1,500 tested, 29% active. inhibition, % at 13.8 µM. shares compounds with PrPC surface inh; in the data active = inhibition above about 9.5%
An asterisk follows results filed as active.

How did Cc1ccccc1C(=O)N/N=C/c1ccc(Sc2ccccn2)o1 do in these assays?
Mtb FBA inh: 0.6; PrPC surface inh: -8.6; Yp Topo-I inh: 2.6; GDH-TPI counter: 25.6

How did C=C1C(=O)O[C@@H]2C[C@@H](C)[C@@H]3C=CC(=O)[C@@]3(C)[C@@H](O)[C@H]12 do in these assays?
Mtb FBA inh: 2.8; PrPC surface inh: 95.1*; Yp Topo-I inh: 13.6; GDH-TPI counter: 12.9; TcdB inh: 0.6; PrPC confirm: 99.7*; LD9 cytotox: 58.1*

Results for Cc1noc(C)c1S(=O)(=O)Nc1ccc2c(c1)CC(=O)N([C@@H](C)CO)C[C@@H](C)[C@H](CN(C)CC1CCCCC1)O2 ?
TcdB inh: 1.4

Results for O=C(COc1ccccc1Br)c1ccc2c(c1)OCO2 ?
Mtb FBA inh: -4.6; PrPC surface inh: 0.0; Yp Topo-I inh: -4.1; GDH-TPI counter: 2.8; TcdB inh: 1.5

How did CC(=O)c1sc(NC(=O)C(C)(C)C)nc1C do in these assays?
Mtb FBA inh: 2.1; PrPC surface inh: 25.6*; Yp Topo-I inh: -1.9; GDH-TPI counter: 7.0; PrPC confirm: 26.9*; LD9 cytotox: 0.8

Results for COc1ccc2nc(NC(=O)c3ccco3)sc2c1 ?
Mtb FBA inh: 7.2; PrPC surface inh: 14.2; Yp Topo-I inh: 2.7; GDH-TPI counter: 15.5; TcdB inh: 2.1

Results for N=C1C(c2ccccc2)=C(O)CN1c1ccccc1 ?
Mtb FBA inh: -2.0; PrPC surface inh: 28.9*; Yp Topo-I inh: -0.6; GDH-TPI counter: 0.8; TcdB inh: 0.6; PrPC confirm: 7.8; LD9 cytotox: -1.4

What do the screens show for `COc1ccc(S(=O)(=O)N(C)C[C@@H]2OCCCC[C@H](C)Oc3ccc(NC(=O)Nc4ccc(C(F)(F)F)cc4)cc3C(=O)N([C@@H](C)CO)C[C@H]2C)cc1`?
TcdB inh: 0.1

How did CCOC(=O)c1c(N)sc2c1CCC(CC)C2 (configuration not stated) do in these assays?
Mtb FBA inh: 0.5; PrPC surface inh: -1.5; Yp Topo-I inh: -2.4; GDH-TPI counter: 8.8; TcdB inh: 0.5

What do the screens show for `O=C(O)c1cc(-c2ccc(Br)s2)nc2ccccc12`?
Mtb FBA inh: 22.8; PrPC surface inh: 33.5*; Yp Topo-I inh: -5.4; GDH-TPI counter: 17.6; TcdB inh: 1.0; PrPC confirm: 52.8*; LD9 cytotox: -7.0

How did Cc1occc1C(=O)N1CCN(c2ccc(Cl)cc2)CC1 do in these assays?
Mtb FBA inh: -0.7; PrPC surface inh: -5.9; Yp Topo-I inh: 9.5; GDH-TPI counter: -5.8; TcdB inh: 1.1

How did O=C(O)c1ccccc1C(=O)c1cccc2c(Br)cccc12 do in these assays?
Mtb FBA inh: 1.6; PrPC surface inh: 59.8*; Yp Topo-I inh: 1.3; GDH-TPI counter: 16.7; TcdB inh: -0.9; PrPC confirm: 91.1*; LD9 cytotox: -5.8

How did CC(=O)c1sc(NC(=O)COc2ccccc2)nc1C do in these assays?
Mtb FBA inh: -2.1; PrPC surface inh: 12.1; Yp Topo-I inh: 2.6; GDH-TPI counter: 10.4; TcdB inh: 0.5

Results for CC1CCCN(c2ccc(C(=O)Nc3ccc4c(c3)OCO4)cc2[N+](=O)[O-])C1 (configuration not stated) ?
Mtb FBA inh: -2.4; PrPC surface inh: 31.0*; Yp Topo-I inh: 3.7; GDH-TPI counter: 15.1; PrPC confirm: 40.3*; LD9 cytotox: 8.8

What do the screens show for `C[C@H]1CN([C@@H](C)CO)C(=O)Cc2cc(NC(=O)Cc3cn(C)c4ccccc34)ccc2O[C@@H]1CN(C)C(=O)Nc1cccc2ccccc12`?
TcdB inh: 0.9

How did COCCN(CCOC)C(=O)CC(=O)N(CCOC)CCOC do in these assays?
Mtb FBA inh: -1.3; PrPC surface inh: 27.5*; Yp Topo-I inh: 3.0; GDH-TPI counter: -10.9; PrPC confirm: 6.8; LD9 cytotox: -0.5

What do the screens show for `COc1ccc(/C=N/NC(=S)Nc2cccc(C(=O)O)c2)cc1`?
Mtb FBA inh: -2.1; PrPC surface inh: 4.7; Yp Topo-I inh: 1.1; GDH-TPI counter: 22.0; TcdB inh: -2.2

Results for CCC(C)C1NC(=O)C(NC(=O)C(CC(C)C)N(C)C(=O)C2CCCN2C(=O)C(C)O)C(C)OC(=O)C(Cc2ccc(OC)cc2)N(C)C(=O)C2CCCN2C(=O)C(CC(C)C)NC(=O)[C@H](C)C(=O)[C@H](C(C)C)OC(=O)CC1O (some centres not stated) ?
Mtb FBA inh: 4.3; PrPC surface inh: 96.6*; Yp Topo-I inh: 13.1; GDH-TPI counter: -2.6; TcdB inh: -3.5; PrPC confirm: 97.8*; LD9 cytotox: 63.8*

What do the screens show for `O=C(NCc1ccco1)c1cccc(-c2nnc(-c3ccccc3)o2)c1`?
Mtb FBA inh: 1.0; PrPC surface inh: 26.2*; Yp Topo-I inh: 11.2; GDH-TPI counter: -5.1; PrPC confirm: 15.3; LD9 cytotox: 4.1

Results for Cc1ccc(Cn2c(Cc3ccccc3)nc3ccccc32)cc1 ?
Mtb FBA inh: 1.4; PrPC surface inh: 76.5*; Yp Topo-I inh: 42.8; GDH-TPI counter: 4.8; PrPC confirm: 17.6; LD9 cytotox: -3.8

How did CC#CCOC(=O)c1c(C)nc2sc3c(c2c1N)CCC(O)C3 (configuration not stated) do in these assays?
Mtb FBA inh: 0.9; PrPC surface inh: 42.0*; Yp Topo-I inh: 9.5; GDH-TPI counter: 12.9; TcdB inh: -0.6; PrPC confirm: 27.4*; LD9 cytotox: 11.6*

Results for CCN(CC)C(=O)CSc1nc(O)c(Cc2ccccc2)c(=O)n1-c1ccccc1 ?
Mtb FBA inh: 2.2; PrPC surface inh: 59.8*; Yp Topo-I inh: 4.4; GDH-TPI counter: 4.3; PrPC confirm: 53.5*; LD9 cytotox: -6.9

Results for COCc1cc(=O)[nH]c(Nc2nc3ccc(C)cc3o2)n1 ?
Mtb FBA inh: 6.7; PrPC surface inh: 31.6*; Yp Topo-I inh: 6.5; GDH-TPI counter: 34.4*; PrPC confirm: 12.7; LD9 cytotox: 47.7*

What do the screens show for `CCCN1C[C@@H](C)[C@@H](OC)CN(C)C(=O)c2cc(NC(=O)c3ccccc3)ccc2OC[C@@H]1C`?
TcdB inh: -1.3

Results for N=c1c2c(-c3ccccc3)c(-c3ccccc3)n(Cc3ccco3)c2ncn1CCCn1ccnc1 ?
Mtb FBA inh: -4.4; PrPC surface inh: 26.9*; Yp Topo-I inh: 9.6; GDH-TPI counter: 8.1; TcdB inh: 0.5; PrPC confirm: -16.6; LD9 cytotox: 19.4*

What do the screens show for `COc1ccc(-c2nc(CCNC(=O)c3ccco3)cs2)cc1OC`?
Mtb FBA inh: 26.1; PrPC surface inh: 3.8; Yp Topo-I inh: 3.7; GDH-TPI counter: -10.1; TcdB inh: -1.1
